Out of some 340,000 compounds screened, about 2,100 (0.62%) were called active.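 How the source made its calls: active means first-screen hits whose inhibition reached a set limit at any dose in the follow-up dose series; inconclusive means inhibition above the set first-screen limit but never retested; inactive means the rest.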 Only a sample is shown. Results with a measured potency or affinity are listed apart.
What follows are compounds tested against Rac GTPase-activating protein 1 (Homo sapiens) (UniProt Q9H0H5) (assay: blockers of MgcRacGAP-driven Rac1 GTP hydrolysis – biochemical, ADP Hunter fluorescence, primary and confirmatory, confirmation (AID 624330;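 further: fluorescence reports GDP produced by GAP-driven GTP hydrolysis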)). Settings: MgcRacGAP-stimulated Rac1 GTP hydrolysis, at 30 µM, stronger effect = higher value, GST-tagged Rac1 F28L mutant substrate.
Sequence of Rac GTPase-activating protein 1 (Homo sapiens) (Q9H0H5 whole entry, looked up): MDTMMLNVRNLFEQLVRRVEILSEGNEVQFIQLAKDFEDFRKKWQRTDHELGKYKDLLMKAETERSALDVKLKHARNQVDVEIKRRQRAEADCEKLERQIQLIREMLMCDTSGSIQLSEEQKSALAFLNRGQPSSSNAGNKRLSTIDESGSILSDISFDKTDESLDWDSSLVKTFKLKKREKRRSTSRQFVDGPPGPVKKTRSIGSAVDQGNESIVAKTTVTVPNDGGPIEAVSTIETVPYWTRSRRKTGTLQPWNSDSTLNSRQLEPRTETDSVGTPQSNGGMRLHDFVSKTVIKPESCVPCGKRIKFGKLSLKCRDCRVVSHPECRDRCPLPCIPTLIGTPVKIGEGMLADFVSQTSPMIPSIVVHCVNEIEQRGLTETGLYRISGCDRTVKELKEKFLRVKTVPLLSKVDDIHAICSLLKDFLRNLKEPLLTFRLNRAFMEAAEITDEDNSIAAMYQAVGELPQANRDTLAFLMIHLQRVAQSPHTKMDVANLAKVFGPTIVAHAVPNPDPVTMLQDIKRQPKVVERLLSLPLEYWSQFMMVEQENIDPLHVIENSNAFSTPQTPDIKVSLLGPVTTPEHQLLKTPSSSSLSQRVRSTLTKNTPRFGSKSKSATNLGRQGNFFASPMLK

inhibition, inactive:
CCOc1cc(/C=C(\C#N)C(=O)Nc2ccccc2C(=O)O)ccc1OC(=O)c1ccc(C)cc1 12.7%
CCOC(=O)C1=C(N)n2c(s/c(=C\c3cccnc3)c2=O)=C(C#N)C1c1cccnc1 (stereo not given) 9.67%
CCOc1ccc(NC(=O)CN2CC(c3ccccc3)CC2=O)cc1 (stereo not given) 1.86%
CSc1cc(N2CCOCC2)nc(-c2ccccc2Cl)n1 2.89%
CCN1C(=O)[C@H]2[C@@H](c3ccc(-c4ccc(F)cc4)c(OC)c3)N[C@@](Cc3ccccc3)(C(=O)OC)[C@H]2C1=O 0.02%
OC(CN1CCN(C(c2ccccc2)c2ccccc2)CC1)c1ccccc1 (stereo not given) 8.44%
O=C(NCc1cccc(Cl)c1)C1CCC(=O)N(CCCN2CCCC2=O)C1 (stereo not given) 10.9%
CN(C(=O)c1cccc(C#CC(C)(C)O)c1)C1CCCN(Cc2ccccc2F)C1 (stereo not given) -6.83%
COc1ccc(N2CCN(C(=O)CSc3ccccc3)CC2)cc1 17.2%
O=C(CSc1ccccc1)N1CCN(c2ccccc2)CC1 10.2%
Cc1cnc(CNC(=O)c2ccc3oc(C(C)C)nc3c2)[nH]1 -0.66%
Cc1cc(Cl)c(OCCCn2cncn2)c(Br)c1 13.1%
Cc1cc(Cl)cc(Br)c1OCCCCn1cncn1 15.5%
O=c1c2ccccc2nnn1-c1ccccc1[N+](=O)[O-] 10.5%
COc1cc(C(=S)N2CCCC2)ccc1O 24.9%
COc1cc(C(=S)N2CCCCC2)ccc1O 13.6%
O=C(OCc1ccccc1)N1CCC2CC1c1cc(N3CCNCC3)ccc12 (stereo not given) 10.7%
Cn1c(=O)[nH]c(=O)c2c1nc(N1CCCCCC1)n2Cc1cccc2ccccc12 12.6%
CC(=O)NC(Cc1ccccc1)C(C)=O (stereo not given) 8.26%
CCOC(=O)C(Cc1ccccc1)NC(C)=O (stereo not given) -0.49%
COc1cc(CCC(=O)Nc2nnc(-c3cccnc3)s2)cc(OC)c1OC 9%
O=C(O)c1cc(NCc2cccs2)ccc1N1CCOCC1 8.2%
COC(=O)c1cc(NC(=O)c2cccs2)ccc1N1CCOCC1 8.25%
COC(=O)c1cc(NCc2c(F)cccc2Cl)ccc1N1CCOCC1 23.3%
Clc1cc(NCc2cccs2)ccc1N1CCOCC1 14.1%
COc1ccccc1CNc1ccc(N2CCOCC2)c(C(=O)O)c1 11.4%
CCOC(=O)c1cc(NC(=O)c2cccs2)ccc1N1CCOCC1 10.9%
CC(C)[C@H](NC(=O)c1ccccc1)C(=O)OCC(=O)N1CC2(C)CC1CC(C)(C)C2 (stereo not given in full) -5.69%
Cc1ccc(S(=O)(=O)N2CCN(c3nc(CN4CCCC4)nc4sc(C)c(C)c34)CC2)cc1 6.41%
CC(C)OC(=O)CSc1nnc(-c2ccc(Cl)cc2Cl)o1 9.06%
O=C1OCCC1=COCCCCCOC=C1CCOC1=O 3.03%
N#Cc1ccccc1NC(=O)CSc1n[nH]c(=O)n1C1CC1 -2.21%
COc1ccccc1CN1CCNC(=O)C1CC(=O)NCCc1cnccn1 (stereo not given) 4.17%
COc1ccccc1/C=N/NC(=O)C(C)Cn1cnc2ccccc21 (stereo not given) 2.07%
COc1cc(NC(c2ccccc2)c2ccccc2)cc(OC)c1OC 11%
COc1cc(C(=O)NC(c2ccccc2)c2ccccc2)cc(OC)c1C 2.28%
O=C(OCC(=O)N1CCN(S(=O)(=O)c2ccc(Cl)cc2)CC1)c1cccc(OC(F)F)c1 5.16%
O=C(c1ccc(O)c(Br)c1)c1cc(Br)ccc1O 4.27%
O=C(CCNC(=O)c1ccco1)Nc1ccccc1OC(F)F 5.22%
CCCC1=Nc2cc(C(=O)NCCCN3CCOCC3)ccc2Sc2ccccc21 10.2%
CC(Nc1ccc(Cl)cc1)c1cc(Cl)ccc1O (stereo not given) 7.06%
CCOc1ccc(NC(C)c2cc(Cl)ccc2O)cc1 (stereo not given) 15.5%
COC(=O)c1ccc(Nc2nc(-c3ccncc3)nc3ccccc23)cc1 4.52%
CCN1CCN(C(=O)C2CCN(C(=O)c3cc4sccc4n3CC)CC2)CC1 9.89%
Oc1ccc(N=Nc2cccc(C(F)(F)F)c2)cc1C=Nc1ccc(N2CCOCC2)cc1 9.72%
FC(F)(F)c1cccc(N2Cc3ccccc3C2)c1 11.1%
O=C(N/N=C/c1ccccc1O)c1cccc(C(F)(F)F)c1 -1.42%
FC(F)(F)c1cccc(CN2CCCCCC2)c1 26.2%
CN1CCC(N2CCN(c3cccc(C(F)(F)F)c3)CC2)CC1 5.09%
O=C(C1CCC1)N1CCN(c2cccc(C(F)(F)F)c2)CC1 0.34%
O=C(C1=C(O)C(=O)N(CCN2CCOCC2)C1c1ccccn1)c1cccs1 (stereo not given) 8.66%
COc1cc2c(cc1NC(=O)c1ccc(C)c([N+](=O)[O-])c1)oc1ccccc12 8.23%
CN(C)S(=O)(=O)c1ccc(C(=O)Nc2cccc(C(=O)O)c2)cc1 -1.04%
CCN(CC(=O)N1CCCCC1)S(=O)(=O)c1ccccc1 5.64%
CCOC(=O)C1CCN(C(=O)c2cccc(S(=O)(=O)N3CCc4ccccc43)c2)CC1 3.11%
CCCCNC(=O)C(CC)Sc1nc2sc(C(=O)OC)c(C)c2c(=O)n1N (stereo not given) 9.24%
CCCCOC(=O)c1nc(Cl)c(Cl)c(N)c1Cl -9.26%
O=C1C=C(Nc2ccc(Cl)cc2)CC(c2ccco2)C1 (stereo not given) 5.91%
O=C1C=C(Nc2cccc(O)c2)CC(c2ccco2)C1 (stereo not given) 9.63%
Oc1[nH]c2ccccc2c1N=Nc1ccc(F)cc1 4.29%
O=C(O)c1ccc(N=Nc2c(O)[nH]c3ccccc23)cc1 5.98%
CCN1CCN(S(=O)(=O)c2ccc(S(=O)(=O)NCC3CCCO3)cc2)CC1 (stereo not given) 1.86%
CCN1CCN(C(=O)NC2CCCCC2)CC1 30.1%
Cc1ccc[n+](CC(=O)c2ccc(Br)cc2)c1C -7.12%
Nc1ccccc1C=C1Cc2ccccc2C1=O 3.76%
CC(C)c1ccc(OCC(=O)NCc2ccco2)cc1 6.29%
O=C(NCc1ccco1)c1ccc(COc2ccc(Cl)cc2)cc1 -1.23%
Cc1noc(C)c1S(=O)(=O)Nc1ccc2c(c1)C(=O)N([C@H](C)CO)C[C@@H](C)[C@@H](CN(C)Cc1ccc3c(c1)OCO3)O2 1.37%
CC(=O)Nc1ccc(S(=O)(=O)N2CCC(N3CCCC3)CC2)cc1 18.2%
Cc1ncc([N+](=O)[O-])n1Cc1cccc2ccccc12 5.41%
CCCNC(=O)NC(=O)COC(=O)CNS(=O)(=O)/C=C/c1ccccc1 6.44%
O=c1sc2ccccc2c(=O)n1Cc1ccccc1F 7.23%
O=c1c2ccccc2sn1-c1ccc(S(=O)(=O)N2CCCC2)cc1 21.2%
O=C(O)c1cn(-c2ccc(F)cc2)c(=O)c2ccccc12 8.79%
COc1ccc(Cn2c(=O)sc3ccccc3c2=O)cc1 3.77%
Cc1ccc(Cn2c(=O)sc3ccccc3c2=O)cc1 5.22%
COc1ccc(-n2c(=O)c3ccccc3c3ccccc3c2=O)cc1 11.5%
Cn1sc2ccccc2c1=O 18%
O=C(c1sc2ccccc2c1Cl)N1CCN(c2ccc(F)cc2)CC1 3.37%
COc1ccc(NC(=O)COC(C)=O)cc1Cl 3.23%
CCOc1ccc(S(=O)(=O)NCCC(=O)NCC(c2cccs2)N(C)C)cc1 (stereo not given) 8.66%
C#CCNc1cc(C)nc2ncnn12 1.75%
CC(C)CNC(=S)N(CCO)Cc1cc2cc3c(cc2[nH]c1=O)OCO3 14.8%
CC(=C1SC(=S)NC1=O)c1ccccc1 -4.42%
O=C(/C=N/NC(=O)c1ccc(Cl)cc1Cl)c1ccccc1 15%
COc1ccccc1-n1c(SCC(=O)NC2CCCCC2)nc2c(c1=O)SCC2 12.8%
COc1ccc(C(=O)Nc2ccccc2NC(=O)c2ccco2)cc1OC 11%
C/C(=C\C(=O)c1ccc(F)cc1)Nc1ccc(N2CCOCC2)cc1 15.3%
CCCCNC(=S)Nc1ccc(Cl)cc1 8.23%
O=C(NCCNC(=O)Nc1ccc(Cl)cc1)Nc1ccc(Cl)cc1 0.54%
CCOc1ccccc1CNC(=O)C1CCN(c2nn3c(=O)cc(C)nc3s2)CC1 10.9%
O=[N+]([O-])c1ccc(-n2nnnc2CN2CCOCC2)cc1 8.87%
C/C(=N\O)c1ccc2c3ccccc3n(C)c2c1 11%
COc1ccc2c(c1)c1ccccc1n2C -2.65%
Cc1cc(N2CCOCC2)nc(SCc2c(Cl)cccc2Cl)n1 8.06%
Clc1ccc(CN2CCC(Cc3ccccc3)CC2)cc1 14.2%
O=C(O)C1CCN(Cc2ccccn2)CC1 4.54%
O=c1ccn([C@H]2C[C@H](O)[C@@H](CO)O2)c(=O)[nH]1 1.01%
CN(CC(=O)NCC(=O)Nc1ccc(F)cc1)C1CCS(=O)(=O)C1 (stereo not given) 3.81%
COc1ccc2c(c1)C(c1ccccc1)=NNC(c1ccco1)=N2 2.48%

— PubChem BioAssay AID624330 (Southern Research Specialized Biocontainment Screening …, 2012)
